In the library only some 31% were active in any assay of this set; here they are far more common.
CYP2C19 act – human CYP2C19 activators, primary screen, biochemical, luminescence; Cytochrome P450 2C19 (Homo sapiens), P33261; recombinant CYP2C19, luciferin-H EGE luminescence; active compounds read high; 0 = fully inhibited enzyme, 1 = untreated enzyme; activation factor at 5 µM; 96,000 tested, under 10 active;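 active means activation factor of at least 2 at 5 µM in the primary screen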;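 further: 0 = wells with 2.5 mM tranylcypromine and 1 = vehicle-only wells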
CYP2C9 act – human CYP2C9 activators, primary screen, biochemical, luminescence | AID 1024, 2008 | activation factor at 5 µM | Cytochrome P450 2C9 (Homo sapiens), P11712 | hit rate 1.4% among 96,000 | recombinant CYP2C9, luciferin-H conversion; active compounds read high; factor 1 = untreated enzyme, 0 = blocked;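 active means activation factor of 2 or more for CYP2C9 at a 5 µM dose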;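 further: 0 = sulfaphenazole-blocked wells and 1 = vehicle-only wells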
CYP2C9 inhib – blockers of cytochrome P450 2C9 activity – biochemical, luminescence, ADME assay, primary screen. inhibition, % at 5 µM. hit rate 20% among 96,000. P11712. CYP2C9 Supersomes, luciferin-H conversion;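 active means blocking of liver enzyme CYP2C9 beyond about 50% at 5 µM, limit read from the data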
CYP2C19 inhib – blockers of cytochrome P450 2C19 activity – biochemical, luminescence, ADME assay, primary screen | CYP2C19 Supersomes, luciferin-H EGE luminescence, 30 min | inhibition, % at 5 µM | hit rate 21% among 96,000;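 active means CYP2C19 inhibition above a set limit at 5 µM in the primary screen, cut at about 50% in these data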;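 further: plate controls were negative control wells for no effect and 2.5 mM tranylcypromine positive control for full effect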
PLAP activator – PLAP enzyme activators, biochemical, luminescence, HTS. Alkaline phosphatase, placental type (Homo sapiens), P05187. purified PLAP enzyme, luminescent substrate read-out; active compounds read high. activation fold at 20 µM. hit rate 1.2% among 96,000; in the data active means activation fold above about 2
Target sequence (P05187 whole entry, looked up): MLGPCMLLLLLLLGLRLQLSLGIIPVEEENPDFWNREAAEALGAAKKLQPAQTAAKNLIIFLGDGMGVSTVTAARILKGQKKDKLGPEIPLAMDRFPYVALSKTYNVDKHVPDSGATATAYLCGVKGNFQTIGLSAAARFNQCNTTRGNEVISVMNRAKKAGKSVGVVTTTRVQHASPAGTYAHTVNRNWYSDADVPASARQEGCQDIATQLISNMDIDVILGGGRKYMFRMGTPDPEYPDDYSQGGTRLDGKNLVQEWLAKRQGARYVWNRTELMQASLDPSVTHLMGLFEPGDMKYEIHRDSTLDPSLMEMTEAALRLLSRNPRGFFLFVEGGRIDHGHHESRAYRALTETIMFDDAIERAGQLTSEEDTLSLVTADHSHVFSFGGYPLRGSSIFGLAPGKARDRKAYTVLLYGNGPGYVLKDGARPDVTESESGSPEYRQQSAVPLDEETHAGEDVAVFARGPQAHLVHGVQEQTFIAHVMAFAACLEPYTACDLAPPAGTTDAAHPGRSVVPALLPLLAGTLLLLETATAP
* hit, by the source's call.

SMILES	CYP2C19 act	CYP2C9 act	CYP2C9 inhib	CYP2C19 inhib	PLAP activator
CCCN(CCC)S(=O)(=O)c1ccc(C(=O)N2CCC(=O)c3ccccc32)cc1	0.8	0.8	20	19	1.5
N#Cc1c(N2CCCC2)nc(N)c2c(N)nc(N3CCCC3)cc12	0.6	0.4	61*	40	1.1
CC(C)CCNC(=O)Cn1c2c(c(-c3ccccc3Cl)cc1=O)CCC2	0.9	0.4	62*	13	1.1
Cc1ccc(NC(=O)CCn2cccc2)cc1	0.1	0.6	37	92*	0.9
CCOC(=O)c1ccc(NC2c3ccccc3C(=O)N2c2ccccn2)cc1 (stereo unspecified)	0.8	0.8	22	18	0.9
COc1ccccc1NC(=O)CNS(=O)(=O)c1ccccc1	0	1.5	-54	96*	1
CCOC(=O)C1CCCCN1Cc1cc(Cl)ccc1O (stereo unspecified)	0	0.1	94*	99*	1.1
Cc1cc(NC(=O)CC(CN(C)S(=O)(=O)c2ccccc2)c2ccccc2)no1 (stereo unspecified)	0.1	0.5	46	88*	0.9
CC(C)(C)C(=O)NC1(C(F)(F)F)C(=O)Nc2c1c(=O)[nH]c(=O)n2Cc1ccco1 (stereo unspecified)	1.1	1	-2	-8	0.9
Cc1ccc2nc(-c3ccccc3Cl)cc(C(=O)Nc3cc(C)on3)c2c1	0.2	0	99*	82*	1.3
CCOC(=O)C(Cc1ccc(NC(=O)/C(=C/c2ccccc2)NC(=O)c2ccccc2)cc1)N1C(=O)c2ccccc2C1=O (stereo unspecified)	0.5	0.1	91*	52*	1
CCOC(=O)c1c(-c2ccc(C)o2)csc1NC(=O)CSc1nncs1	0.1	0	100*	91*	1.9
C=CCn1c(CSc2nc3ccccc3s2)n[nH]c1=S	0.5	1	0	50*	1.2
Cc1ccc(C2CC(C(F)(F)F)n3ncc(C(=O)NCc4ccco4)c3N2)cc1 (stereo unspecified)	0.7	0.7	25	26	1
N#CN=C1SCCS1	1.2	1.2	-20	-22	0.7
Nc1nc(SCC(=O)NC2CCCCC2)[nH]c(=O)c1-c1ccccc1	0.8	0.9	13	25	1
C=CCn1c(SCC(=O)NCc2cccs2)nnc1C1CCCCC1	0.7	0.9	15	26	0.9
CC(C)(C)NC(=O)C(c1ccccc1)N(C(=O)C1CSC(=O)C1)c1ccccc1 (stereo unspecified)	0.8	0.9	12	23	1.5
CCCC(=O)C1C(=O)CC(CC(C)SCC)CC1=O (stereo unspecified)	0.8	0.7	28	16	1.1
CC(=O)Nc1ccccc1C(=O)N1CC2(C)CC1CC(C)(C)C2 (stereo unspecified)	1.1	1	-4	-6	1
Cc1ccc(CCNC(=O)C2CCCN(S(=O)(=O)c3cccc4nsnc34)C2)cc1 (stereo unspecified)	0.8	0.9	11	24	1
Cc1ccc(S(=O)(=O)N(C)CC(=O)NCc2ccncc2)cc1	0.1	0.2	80*	90*	0.9
CSc1nnnn1-c1ccc(C(=O)OCC(=O)N2CCOCC2)cc1	1.1	1.2	-18	-11	1.3
Cc1sc2nc(CSc3nc4ccccc4c(=O)n3CCCN3CCOCC3)[nH]c(=O)c2c1C	0.3	0.3	70*	71*	1.6
COc1ccccc1OCC(=O)Nc1ccc(C(N)=O)cc1	0.9	0.8	19	7	0.8
SMILES	CYP2C19 act	CYP2C9 act	CYP2C9 inhib	CYP2C19 inhib	PLAP activator
CC1=C(C#N)C(c2ccc3ncccc3c2)C(C#N)=C(C)N1	0.2	0.3	69*	83*	0.9
Cc1cc(-c2c(C)[nH]n(-c3ccccc3)c2=O)n(-c2ccccc2)n1	1	0.2	81*	1	1
CCOC(=O)c1c(CNCCN(CC)CC)n(C)c2cc(Br)c(OC)cc12	0.9	1.4	-35	7	1.7
CC(C)=CC(=O)N1CCCc2ccccc21	0.9	1.1	-6	10	1
O=C(O)c1ccccc1NCN1C(=O)C2CC=C(Cl)CC2C1=O (stereo unspecified)	1	1	2	3	1
Cc1cccc(NC(=O)c2sc(NC(=O)c3ccco3)c(C#N)c2C)c1C	0.8	0.9	13	21	1
CCOc1ccccc1NS(=O)(=O)c1ccc(Br)s1	0.1	0.7	26	95*	1

Screens (PubChem)
